The source made the active and inactive calls.
Legend:
[1] = tested on: PRMT1 (protein arginine N-methyltransferase 1); test: small molecules binding arginine methyltransferase PRMT1 – biochemical, small-molecule microarray, 635 nm fluorescence, primary screen (AID 1088); details: higher = more signal;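 also: binding of Prmt1 protein to compounds spotted on small-molecule microarray slides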
[2] = growth effects on S. cerevisiae YJM789 – YJM789 clinical isolate, OD600, 24 h, basal, primary screen (AID 1089); details: higher = more signal, called active from +8 up or from −8 down;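 also: growth of clinical yeast isolate S. cerevisiae YJM 789 seeded 1000 cells per well; test concentration not given here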
[3] = S. pombe growth modifiers, basal conditions – strain 972, OD600, 24 h, no modulator, primary screen (AID 1090);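 also: basal condition with compound alone and no growth modifier present; test concentration not given here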; details: S. pombe 972 growth, higher = more signal, called active from +8 up or from −8 down
[4] = budding yeast growth modifiers under rapamycin – strain BY4716, OD600, 96 h, primary screen (AID 1091); also: test concentration not given here; details: S. cerevisiae BY4716 + rapamycin, higher = more signal, called active from +8 up or from −8 down
[5] = molecular target: Torsin-1A-interacting protein 2 (Homo sapiens) (UniProt Q8NFQ8); test: small molecules binding lysate-expressed LULL1 – cell lysate, human LULL1 lysate, 635/667 nm fluorescence, primary screen (AID 1092); details: small-molecule microarray, hLULL1 lysate binding, 635 nm fluorescence; higher = more signal;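 also: probe is lysate of COS7 cells overexpressing human LULL1; score merges per-feature 667 nm fluorescence with signal-to-noise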
[6] = optical density change of DRC41 E. coli – strain DRC41, OD650, 24 h, E. coli filamentation project, primary screen (AID 1093);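 also: MC1000 strain lacking acrAB efflux and sulA so SOS filamentation is blocked; test concentration not given here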; details: E. coli DRC41 growth, higher = more signal, called active from +8 up or from −8 down
[7] = probe aLefty2 binding to arrayed compounds – biochemical, biotinylated probe, 635/667 nm fluorescence, primary screen (AID 1094); details: small-molecule microarray, higher = more signal;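 also: score merges spot fluorescence near 667 nm with spot signal-to-noise ratio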
[8] = tested on: Noggin (protein binding on small-molecule microarray); test: small molecules binding Noggin protein – biochemical, 635/667 nm fluorescence, primary screen (AID 1095); details: 635 nm fluorescence, higher = more signal;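 also: score merges 667 nm feature fluorescence with signal to noise over triplicate slides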
[9] = molecular target: Neurogenic locus notch homolog protein 3 (Homo sapiens) (UniProt Q9UM47); test: small molecules binding NOTCH3 protein – biochemical, 635/667 nm fluorescence, primary screen (AID 1096); details: small-molecule microarray, 635 nm fluorescence, higher = more signal
[10] = probe aEGFR binding to arrayed compounds – biochemical, biotinylated probe, 635/667 nm fluorescence, primary screen (AID 1097); details: small-molecule microarray, higher = more signal;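 also: probe is a biotinylated anti-EGFR antibody binding compounds printed on slides; score combines fluorescence near 667 nm and signal to noise of each spot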

Chain of Neurogenic locus notch homolog protein 3 (Homo sapiens) (Q9UM47 whole entry, looked up): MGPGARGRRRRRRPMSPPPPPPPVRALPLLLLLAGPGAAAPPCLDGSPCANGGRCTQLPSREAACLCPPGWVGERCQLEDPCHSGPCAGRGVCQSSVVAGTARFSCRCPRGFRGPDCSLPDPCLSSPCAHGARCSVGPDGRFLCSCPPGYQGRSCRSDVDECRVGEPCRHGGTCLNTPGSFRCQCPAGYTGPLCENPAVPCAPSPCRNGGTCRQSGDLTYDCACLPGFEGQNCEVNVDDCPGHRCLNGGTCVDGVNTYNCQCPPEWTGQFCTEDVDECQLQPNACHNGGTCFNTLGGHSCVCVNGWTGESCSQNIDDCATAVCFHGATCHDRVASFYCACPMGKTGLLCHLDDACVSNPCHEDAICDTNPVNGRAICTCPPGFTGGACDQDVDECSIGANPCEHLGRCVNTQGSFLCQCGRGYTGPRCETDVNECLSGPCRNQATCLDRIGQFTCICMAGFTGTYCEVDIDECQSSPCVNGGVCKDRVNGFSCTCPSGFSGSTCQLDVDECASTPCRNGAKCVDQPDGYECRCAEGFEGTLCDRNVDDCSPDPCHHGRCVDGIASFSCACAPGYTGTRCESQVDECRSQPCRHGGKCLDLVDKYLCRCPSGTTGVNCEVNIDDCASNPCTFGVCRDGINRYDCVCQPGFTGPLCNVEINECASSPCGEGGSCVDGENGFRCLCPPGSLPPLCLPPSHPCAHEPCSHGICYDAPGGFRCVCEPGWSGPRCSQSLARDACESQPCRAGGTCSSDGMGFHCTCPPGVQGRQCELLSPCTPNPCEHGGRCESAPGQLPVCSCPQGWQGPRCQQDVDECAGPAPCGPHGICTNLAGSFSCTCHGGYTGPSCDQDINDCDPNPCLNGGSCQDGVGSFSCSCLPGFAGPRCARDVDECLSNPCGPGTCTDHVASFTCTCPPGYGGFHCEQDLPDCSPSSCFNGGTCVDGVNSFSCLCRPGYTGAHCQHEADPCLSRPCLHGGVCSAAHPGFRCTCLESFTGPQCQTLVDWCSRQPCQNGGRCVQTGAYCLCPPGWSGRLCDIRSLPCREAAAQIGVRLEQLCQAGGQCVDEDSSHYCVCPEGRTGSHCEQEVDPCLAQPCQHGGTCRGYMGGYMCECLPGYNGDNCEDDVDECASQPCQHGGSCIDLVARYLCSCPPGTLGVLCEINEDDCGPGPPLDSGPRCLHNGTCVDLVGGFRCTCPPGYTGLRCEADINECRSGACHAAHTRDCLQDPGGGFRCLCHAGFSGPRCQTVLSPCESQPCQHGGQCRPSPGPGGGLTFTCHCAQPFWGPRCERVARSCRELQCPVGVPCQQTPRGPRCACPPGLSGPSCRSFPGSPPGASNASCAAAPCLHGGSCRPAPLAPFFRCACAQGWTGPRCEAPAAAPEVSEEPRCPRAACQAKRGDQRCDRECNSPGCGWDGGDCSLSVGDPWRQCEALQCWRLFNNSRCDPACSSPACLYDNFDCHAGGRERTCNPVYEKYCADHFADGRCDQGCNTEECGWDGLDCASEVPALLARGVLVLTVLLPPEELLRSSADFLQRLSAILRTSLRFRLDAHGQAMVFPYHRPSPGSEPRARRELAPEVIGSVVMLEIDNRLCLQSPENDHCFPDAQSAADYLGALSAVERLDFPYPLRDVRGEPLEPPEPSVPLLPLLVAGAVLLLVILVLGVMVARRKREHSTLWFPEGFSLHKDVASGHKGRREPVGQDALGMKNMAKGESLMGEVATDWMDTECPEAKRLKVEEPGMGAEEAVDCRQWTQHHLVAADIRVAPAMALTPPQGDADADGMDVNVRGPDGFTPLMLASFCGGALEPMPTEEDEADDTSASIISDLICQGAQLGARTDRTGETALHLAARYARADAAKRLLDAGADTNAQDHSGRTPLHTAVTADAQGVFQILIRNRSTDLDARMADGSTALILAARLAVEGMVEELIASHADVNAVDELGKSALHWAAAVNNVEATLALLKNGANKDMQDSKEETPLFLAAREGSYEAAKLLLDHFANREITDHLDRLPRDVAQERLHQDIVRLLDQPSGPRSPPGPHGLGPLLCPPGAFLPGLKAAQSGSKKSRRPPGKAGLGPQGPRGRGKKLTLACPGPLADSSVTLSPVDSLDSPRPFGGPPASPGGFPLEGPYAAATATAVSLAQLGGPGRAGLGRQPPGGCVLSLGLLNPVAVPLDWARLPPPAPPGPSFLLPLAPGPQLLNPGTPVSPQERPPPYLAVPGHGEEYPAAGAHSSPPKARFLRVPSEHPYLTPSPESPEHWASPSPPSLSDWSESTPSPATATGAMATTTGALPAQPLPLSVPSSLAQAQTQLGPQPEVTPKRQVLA
Chain of Torsin-1A-interacting protein 2 (Homo sapiens) (Q8NFQ8 whole entry, looked up): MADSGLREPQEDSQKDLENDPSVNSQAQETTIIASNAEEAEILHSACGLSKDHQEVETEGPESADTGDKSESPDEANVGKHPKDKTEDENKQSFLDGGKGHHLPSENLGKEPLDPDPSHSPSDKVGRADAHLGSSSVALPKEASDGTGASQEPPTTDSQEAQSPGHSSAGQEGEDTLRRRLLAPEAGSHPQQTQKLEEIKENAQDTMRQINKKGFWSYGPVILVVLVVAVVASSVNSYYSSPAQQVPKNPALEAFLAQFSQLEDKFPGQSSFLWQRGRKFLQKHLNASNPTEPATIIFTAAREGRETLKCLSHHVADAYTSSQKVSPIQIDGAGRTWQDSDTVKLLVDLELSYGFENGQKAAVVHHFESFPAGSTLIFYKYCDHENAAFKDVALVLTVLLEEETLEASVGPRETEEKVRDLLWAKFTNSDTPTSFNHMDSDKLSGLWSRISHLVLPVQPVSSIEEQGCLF

SMILES | composite z-score [1] | z-score [2] | z-score [3] | z-score [4] | composite z-score [5] | z-score [6] | composite z-score [7] | composite z-score [8] | composite z-score [9] | composite z-score [10]
CO[C@H]1COC(=O)[C@@H](C)COC(=O)[C@H](C)NC(=O)CC=C[C@H]1C | 1.23 | 0.508 (inactive) | 0.0971 (inactive) | -0.431 (inactive) | 0.0586 | 0.414 (inactive) | -0.212 | 1.64 | 0.195 | 0.0673
CCOC(=O)[C@H](CC(C)C)NC(=O)CCC1CC(OC(=O)NCCc2ccc(F)cc2)CC2(CCCC(COC(=O)NCC3CCCCC3)O2)O1 (stereo not given in full) | 0.49 | -0.808 (inactive) | 0.541 (inactive) | 1.23 (inactive) | 1.12 | -0.61 (inactive) | -0.231 | 0.266 | 0.291 | 0.0069
CO[C@H]1COC(=O)CC=C[C@H](C)COC(=O)[C@@H](C)NC(=O)CC=C[C@@H]1C | 1.53 | -0.78 (inactive) | -0.809 (inactive) | -1.18 (inactive) | -1.13 | 0.0007 (inactive) | -0.289 | 1.88 | -0.222 | -0.0606
CCN1C(=O)[C@H]2[C@H]3[C@H](O)[C@H](O)CC(=NOC[C@H]4O[C@H](c5ccccc5)C=C[C@@H]4Oc4ccc(OC)cc4)[C@@H]3CC[C@H]2C1=O | 1.28 | -0.125 (inactive) | -0.653 (inactive) | -0.175 (inactive) | 0.996 | 0.964 (inactive) | -0.0271 | 0.738 | 1.11 | -0.0085
CC(C)[C@@H](OCc1ccccc1)[C@H](C)C=NOC[C@@H](O)COCc1ccco1 | -0.0832 | -1.64 (inactive) | -4.1 (inactive) | -1.15 (inactive) | -0.425 | 0.799 (inactive) | -0.364 | 0.0964 | -0.0957 | -0.357
CC(C)=CCCC(C)=CCON=C1C[C@@H](O)[C@@H](O)[C@@H]2[C@@H]3C(=O)N(C4CCCCC4)C(=O)[C@@H]3CC[C@@H]12 | 0.614 | -0.671 (inactive) | -2.8 (inactive) | -0.513 (inactive) | -0.687 | -0.257 (inactive) | -0.15 | 0.615 | -0.407 | -0.0956
COC(=O)CC=C[C@@H](C)[C@@H](C=NOCC[C@@H]1C=C[C@H](OC(C)=O)[C@@H](COC(C)=O)O1)OC | 1.08 | 0.355 (inactive) | -0.295 (inactive) | 0.474 (inactive) | 0.431 | -0.152 (inactive) | -0.0321 | 0.405 | 0.308 | 0.0754
CO[C@@H]1COC(=O)CC=C[C@@H](C)[C@@H]2C=C[C@H](O)[C@@H](COC(=O)CC=C[C@H]1C)O2 | 1.56 | -0.48 (inactive) | -0.636 (inactive) | -0.922 (inactive) | -0.664 | 0.713 (inactive) | -0.123 | 1.47 | 0.276 | 0.0651
CC(C)=CCCC(C)=CCON=C1C[C@@H](O)[C@@H](O)[C@@H]2[C@@H]3C(=O)N(c4cccc(Oc5ccccc5)c4)C(=O)[C@@H]3CC[C@@H]12 | 0.355 | 0.164 (inactive) | -0.153 (inactive) | -0.184 (inactive) | 1.15 | 0.951 (inactive) | -0.124 | -0.283 | 0.751 | -0.0302
CC(=O)OC[C@H]1O[C@@H](ON=C(C)CCN2CCCc3nc(C)c(C)cc32)[C@H](OC(C)=O)[C@@H](OC(C)=O)[C@@H]1OC(C)=O | 1.55 | 0.215 (inactive) | 0.0313 (inactive) | 0.427 (inactive) | 0.993 | -0.722 (inactive) | -0.136 | 0.952 | 1.11 | 0.0781
CCOC(=O)[C@H](Cc1ccccc1)NC(=O)CCC1CC(OC(=O)NCc2ccc3c(c2)OCO3)CC2(CCCC(COC(=O)NCCc3ccccc3OC)O2)O1 (stereo not given in full) | 1.49 | 0.163 (inactive) | 1.07 (inactive) | 1.52 (inactive) | 2.67 | -0.324 (inactive) | -0.112 | 0.679 | 1.08 | 0.0287
CCOC(=O)[C@H](CC(C)C)NC(=O)CCC1CC(OC(=O)NCc2cccc3ccccc23)CC2(CCCC(COC(=O)NCCCN3CCCC3=O)O2)O1 (stereo not given in full) | 1.4 | -0.139 (inactive) | 0.409 (inactive) | -0.224 (inactive) | 1.68 | -0.165 (inactive) | -0.0998 | 0.822 | 1.12 | -0.0238
CCOC(=O)NN=C1C[C@@H](O)[C@@H](O)[C@@H]2[C@@H]3C(=O)N(c4cccc(Oc5ccccc5)c4)C(=O)[C@@H]3CC[C@H]12 | 0.626 | -1.57 (inactive) | -0.216 (inactive) | -0.873 (inactive) | 0.0068 | -0.998 (inactive) | -0.175 | 0.311 | 0.589 | -0.0371
Cc1ccc(S(=O)(=O)OC[C@H]2CN3[C@H](c4ccc(Br)cc4)[C@@H](C)CC[C@H]3C(=O)O2)cc1 | 1.23 | -0.855 (inactive) | -17.8 (active) | -3.38 (inactive) | 1.3 | 2.18 (inactive) | -0.259 | 1.24 | 0.323 | -0.136
C#CCCCON=C1C[C@@H](O)[C@@H](O)[C@@H]2[C@@H]3C(=O)N(CCC(=O)OCC)C(=O)[C@@H]3CC[C@H]12 | 1.48 | -1.64 (inactive) | -1.32 (inactive) | -0.947 (inactive) | 1.28 | 0.299 (inactive) | -0.104 | 0.4 | 1.1 | -0.0419
COC(=O)[C@@H]1CC[C@@H](C)[C@H](c2ccc(Br)cc2)N1 | 0.265 | 0.0156 (inactive) | -0.179 (inactive) | -0.116 (inactive) | -0.188 | 0.104 (inactive) | -0.0943 | 0.255 | -0.275 | -0.125
CO[C@@H]1C=CCC(=O)N[C@@H](C)C(=O)OC[C@@H](OC)[C@H](C)CCCC(=O)OC[C@H]1C | 1.44 | -0.465 (inactive) | -0.111 (inactive) | -1.17 (inactive) | -2.13 | 0.976 (inactive) | -0.153 | 1.91 | -1.04 | -0.0485
CO[C@H]1COC(=O)CC=C[C@@H](C)[C@H](OC)COC(=O)[C@@H]2CCCN2C(=O)CC=C[C@@H]1C | 1.12 | 0.221 (inactive) | -0.0931 (inactive) | -0.202 (inactive) | -0.328 | 0.619 (inactive) | -0.229 | 1.41 | 0.716 | 0.0115
COc1ccc(COC(=O)NN=C2C[C@@H](O)[C@@H](O)[C@@H]3[C@@H]4C(=O)N(C5CCCCC5)C(=O)[C@@H]4CC[C@H]23)cc1 | -0.416 | 0.494 (inactive) | 0.586 (inactive) | 0.818 (inactive) | 0.271 | -0.277 (inactive) | 0.432 | -0.752 | -1.19 | -0.242
CCOC(=O)[C@H](Cc1ccccc1)NC(=O)CCC1CC(OC(=O)NCCc2ccc(F)cc2)CC2(CCCC(COC(=O)NCCOC)O2)O1 (stereo not given in full) | 1.46 | 0.197 (inactive) | 0.143 (inactive) | -0.16 (inactive) | 1.73 | 0.769 (inactive) | -0.147 | 0.325 | 0.796 | 0.153
CCCCC#C[C@@H]1C=C[C@H](Oc2cc(OC)c(OC)c(OC)c2)[C@@H](COC(=O)OCC)O1 | 0.314 | 0.635 (inactive) | -2.19 (inactive) | 0.398 (inactive) | -0.16 | 0.934 (inactive) | -0.209 | 0.229 | -0.208 | -0.162
CC(CCN1CCCCc2nc(C)c(C)cc21)=NOC[C@@H](C)[C@H](OCc1ccccc1)C(C)C | -0.262 | -2.75 (inactive) | -5.66 (inactive) | -0.677 (inactive) | -0.569 | -1.42 (inactive) | -0.467 | -1.02 | -1.53 | -0.551
CCOC(=O)[C@H](CC(C)C)NC(=O)CCC1CC(OC(=O)NCc2ccc3c(c2)OCO3)CC2(CCCC(COC(=O)NCC3CCCCC3)O2)O1 (stereo not given in full) | 1.24 | 0.192 (inactive) | -0.0848 (inactive) | -0.113 (inactive) | 1.49 | 0.409 (inactive) | -0.323 | 0.553 | 1.09 | -0.109
CC(C)CON=C1C[C@@H](O)[C@@H](O)[C@@H]2[C@@H]3C(=O)N(c4ccc(F)cc4F)C(=O)[C@@H]3CC[C@H]12 | 1.55 | -0.254 (inactive) | -0.59 (inactive) | -0.337 (inactive) | 1.63 | -0.385 (inactive) | -0.304 | 0.409 | 1.08 | -0.0512
COCOc1ccc(Br)cc1C(=O)[C@@H]1O[C@H]1c1cccc(OC)c1 | -0.0021 | -1.33 (inactive) | -6.67 (inactive) | -0.822 (inactive) | 0.497 | 1.58 (inactive) | -0.142 | 0.455 | 0.257 | -0.112
CCOC(=O)NN=C1C[C@@H](O)[C@@H](O)[C@@H]2[C@@H]3C(=O)N([C@@H](C)c4ccccc4)C(=O)[C@@H]3CC[C@H]12 | 0.215 | -0.612 (inactive) | 0.366 (inactive) | -0.222 (inactive) | 0.261 | 0.352 (inactive) | -0.0458 | 0.264 | 0.507 | 0.0122

Source: PubChem BioAssay
